Nine compounds from the supplement of paper PMC4723716 can be followed below.

In this assay the test system is Plasmodium falciparum NF54 gametocytes. The assay is described as follows: viability index relative to DMSO control (fraction); higher = less gametocyte killing. The settings on record: gametocyte stage: Stage V viability index; 12.5 µM; incubation time: 72 h. In a few lines: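 P. falciparum NF54 gametocytes of each stage (I–V), in serum-containing medium (0.50% gametocytemia, 1.25% hematocrit, 40 µl), were incubated with compound at 12.5 µM in 384-well plates for 72 hr at 37°C under low oxygen. Wells received 5 µl of 5 µM MitoTracker Red CMXRos for 20 min. Then 5 µl was moved into 40 µl of 500 nM dye in serum-free medium and imaged after 30 min (three fields). The viability index was the gametocyte particle count divided by the plate mean of DMSO wells.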
As to `O=C(NC1CCCC1)c1ccc(N2CCC(NCc3cccc(C(F)(F)F)c3)CC2)cc1`, the viability index turned out to be 0.604. For `Cc1sc2ncnc(Sc3nc4ccccc4[nH]3)c2c1C`, the viability index stood at 0.0659.

In the case of `Cc1ccc(Nc2nc(N)c3ccccc3n2)cc1Cl`, the viability index was 0.481. Turning to `Clc1ccc2c(N3CCCC3)ccnc2c1`, the viability index came to 1.14. For `CCc1ccc(CNCC(O)c2ccccc2)cc1` (centres undefined), the viability index worked out at 0.506. Turning to `O=C(Nc1ccc(Cl)cc1C(=O)Nc1ccncc1)c1ccc(Cl)cc1Cl`, the viability index is 0.637. For `COc1ccc(C(=O)NC(c2ccc(Cl)cc2Cl)c2cc(Cl)c3cccnc3c2O)cc1` (centres undefined), the viability index stood at 0.0779.

`CCCCNCC(O)(c1ccc(Cl)cc1)c1ccc(Cl)cc1` came in with a viability index of 0.396. In the case of `COc1ccc(C2NCCc3c2[nH]c2ccccc32)cc1CN1CCN(c2ccc(F)cc2)CC1` (centres undefined), the viability index turned out to be 0.0519.
